Results reported in PubChem BioAssay (EPA / NIEHS).
Records with an inconclusive call do not appear. Calls of active or inactive are those of the source. Rule for the calls: active = hit-call score of the fitted dose curve at least 0.9, where 1 is the maximum; inconclusive = response in the unintended direction; inactive = score below 0.9.

Tests used:
[1] = molecular target: human Sirtuin 1 (SIRT1), SIRT1 (gene 23411) (UniProt Q96EB6); experiment: NVS_ENZ_hSIRT1: NovaScreen (NVS) Enzymatic Assay for human Sirtuin 1 (SIRT1) (AID 2283219)
In short: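 Cell-free recombinant SIRT1 with a fluorescent substrate; substrate and product separated by electrophoretic mobility shift and read by fluorescence intensity, 1 h after dosing. Primary screen at 25 uM in duplicate; hits re-run in concentration-response up to 50 uM, relative to DMSO.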

[2] = molecular target: human Sirtuin 3 (SIRT3), SIRT3 (gene 23410) (UniProt Q9NTG7); experiment: NVS_ENZ_hSIRT3: NovaScreen (NVS) Enzymatic Assay for human Sirtuin 3 (SIRT3) (AID 2283222)
In short: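 Cell-free enzyme assay with recombinant protein and fluorescent substrate, product separated by electrophoretic mobility shift; read 1 hour after dosing. Screened in duplicate at 25 uM, then singleton concentration-response up to 50 uM; loss of signal versus DMSO.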

[3] = molecular target: human Vascular Endothelial Growth Factor Receptor 3 (VEGFR3), FLT4 (gene 2324) (UniProt P35916); experiment: NVS_ENZ_hVEGFR3: NovaScreen (NVS) Enzymatic Assay for human Vascular Endothelial Growth Factor Receptor 3 (VEGFR3) (AID 2283229)
In short: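 Cell-free recombinant VEGFR3 kinase reaction with fluorescent substrate, read 1 h after dosing by electrophoretic mobility shift separation of substrate and product. Single-concentration duplicate screen at 25 uM, then concentration-response up to 50 uM; loss of activity versus DMSO.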

[4] = molecular target: rabbit Imidazoline 2 Central (I2C), CKB (gene 100009085) (UniProt P00567); experiment: NVS_ENZ_rabI2C: NovaScreen (NVS) Enzymatic Assay for rabbit Imidazoline 2 Central (I2C) (AID 2283228)
In short: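 Rabbit brain membranes, cell-free; readout by filter-based scintillation counting 1.5 hours after dosing, loss of signal vs DMSO. Initial duplicate test at 25 uM, then concentration-response with 50 uM top concentration.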

[5] = molecular target: human Sirtuin 2 (SIRT2), SIRT2 (gene 22933) (UniProt Q8IXJ6); experiment: NVS_ENZ_hSIRT2: NovaScreen (NVS) Enzymatic Assay for human Sirtuin 2 (SIRT2) (AID 2283217)
Method: NVS_ENZ_hSIRT2 is a biochemical, single-readout assay that uses extracted gene-proteins in a cell-free assay. Measurements were taken 1 hour after chemical dosing in a 384-well plate.NVS_ENZ_hSIRT2 is one of one assay component(s) measured or calculated from the NVS_ENZ_hSIRT2 assay. It is designed to make measurements of enzyme activity, a form of enzyme reporter, as detected with fluorescence intensity signals by Fluorescence and electrophoretic mobility shift technology.Data from the assay component NVS_ENZ_hSIRT2 was analyzed into 1 assay endpoint. This assay endpoint, NVS_ENZ_hSIRT2, was analyzed in the positive analysis fitting direction relative to DMSO as the negative control and baseline of activity. Using a type of enzyme reporter, loss-of-signal activity can be used to understand changes in the enzymatic activity as they relate to the gene SIRT2. Furthermore, this assay endpoint can be referred to as a primary readout, because this assay has produced multiple assay endpoints where this one serves a enzymatic activity function. To generalize the intended target to other relatable targets, this assay endpoint is annotated to the hydrolase intended target family, where the subfamily is protein deacetylase.
Binding assays used specific radioligands (tritiated, iodinated) with non-radioactive competitive displacement ligands in agonist or antagonist protocols (as indicated) and various reference compounds and inhibitors to titrate specific binding to receptors and transporters. Most enzyme assays (CYPs, kinases, phosphatases, proteases, HDACs) used recombinant protein and specific substrates (fluorescence mostly, some colorimetric and radioactive) and inhibitors, followed by a biochemical separation of substrate and product. All assays for the biochemical HTS were initially run in duplicate at a single concentration (10 uM for CYP450 assays and 25 uM for all others). Assay-chemical combinations meeting a pre-defined threshold (e.g., 30% inhibition and other criteria defined below) were then run in singleton concentration-response format with maximum concentration of 20 uM for CYPs and 50 uM for all others. Each assay was run with positive and negative controls, and concurrent controls on every plate. The follow-up (secondary) screen tested active chemical-pairs in concentration series, as well as a few additional assays not tested in the primary screen, some selected negative inactives, and several cases re-run in the concentration series for confirmatory purposes.

[6] = molecular target: human Vascular Endothelial Growth Factor Receptor 1 (VEGFR1), FLT1 (gene 2321) (UniProt P17948); experiment: NVS_ENZ_hVEGFR1: NovaScreen (NVS) Enzymatic Assay for human Vascular Endothelial Growth Factor Receptor 1 (VEGFR1) (AID 2283226)
In short: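 Cell-free assay of recombinant human VEGFR1 kinase with substrate, measured 1 h after dosing; fluorescence with electrophoretic mobility-shift separation of substrate and product, referenced to DMSO; primary screen at 25 uM in duplicate, actives then run in concentration series.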

[7] = molecular target: human Rho Associated Coiled-coil Containing Protein Kinase 1 (ROCK1), ROCK1 (gene 6093) (UniProt Q13464); experiment: NVS_ENZ_hROCK1: NovaScreen (NVS) Enzymatic Assay for human Rho Associated Coiled-coil Containing Protein Kinase 1 (ROCK1) (AID 2283214)
In short: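 Cell-free recombinant human ROCK1 activity assay; fluorescent substrate and product separated by electrophoretic mobility shift, read 1 h after dosing. Screened in duplicate at 25 uM; loss of signal versus DMSO baseline scored as inhibition.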

[8] = molecular target: human SRC Proto-Oncogene, Non-receptor Tyrosine Kinase (SRC), SRC (gene 6714) (UniProt P12931); experiment: NVS_ENZ_hSRC: NovaScreen (NVS) Enzymatic Assay for human SRC Proto-Oncogene, Non-receptor Tyrosine Kinase (SRC) (AID 2283223)
In short: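 Cell-free kinase activity assay with fluorescent substrate, product separated by electrophoretic mobility shift, read 1 h after dosing. Duplicate single point at 25 uM, then concentration-response up to 50 uM; loss of signal versus DMSO.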

[9] = molecular target: human Tropomyosin Receptor Kinase A (TRKA), NTRK1 (gene 4914) (UniProt P04629); experiment: NVS_ENZ_hTrkA: NovaScreen (NVS) Enzymatic Assay for human Tropomyosin Receptor Kinase A (TRKA) (AID 2283224)
In short: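 Recombinant human TrkA activity read after 1 h by fluorescence with electrophoretic mobility shift separating substrate and product. Primary screen in duplicate at 25 uM; actives were rerun in concentration-response up to 50 uM. Loss of signal versus DMSO.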

[10] = molecular target: human Protein Tyrosine Phosphatase Receptor Type M (PTPRM), PTPRM (gene 5797) (UniProt P28827); experiment: NVS_ENZ_hPTPRM: NovaScreen (NVS) Enzymatic Assay for human Protein Tyrosine Phosphatase Receptor Type M (PTPRM) (AID 2283215)
In short: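 Cell-free recombinant PTPRM with fluorogenic substrate; product separated from substrate by electrophoretic mobility shift and read by fluorescence, 1.33 h after dosing. Primary screen single concentration (25 uM) in duplicate; actives retested in concentration series; loss of signal versus DMSO.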

rabbit Imidazoline 2 Central (I2C), CKB (gene 100009085), sequence (P00567 whole entry, looked up): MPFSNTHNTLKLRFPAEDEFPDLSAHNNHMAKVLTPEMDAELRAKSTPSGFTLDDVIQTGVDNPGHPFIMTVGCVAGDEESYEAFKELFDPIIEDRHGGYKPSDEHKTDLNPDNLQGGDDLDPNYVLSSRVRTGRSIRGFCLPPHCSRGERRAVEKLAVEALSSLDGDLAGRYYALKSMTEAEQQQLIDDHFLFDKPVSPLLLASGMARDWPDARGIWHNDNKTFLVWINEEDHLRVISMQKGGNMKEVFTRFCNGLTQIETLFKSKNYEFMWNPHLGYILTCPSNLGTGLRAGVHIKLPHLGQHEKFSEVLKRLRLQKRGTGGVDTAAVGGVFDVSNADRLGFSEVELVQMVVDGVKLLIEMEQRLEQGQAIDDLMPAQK
human Rho Associated Coiled-coil Containing Protein Kinase 1 (ROCK1), ROCK1 (gene 6093), sequence (Q13464 whole entry, looked up): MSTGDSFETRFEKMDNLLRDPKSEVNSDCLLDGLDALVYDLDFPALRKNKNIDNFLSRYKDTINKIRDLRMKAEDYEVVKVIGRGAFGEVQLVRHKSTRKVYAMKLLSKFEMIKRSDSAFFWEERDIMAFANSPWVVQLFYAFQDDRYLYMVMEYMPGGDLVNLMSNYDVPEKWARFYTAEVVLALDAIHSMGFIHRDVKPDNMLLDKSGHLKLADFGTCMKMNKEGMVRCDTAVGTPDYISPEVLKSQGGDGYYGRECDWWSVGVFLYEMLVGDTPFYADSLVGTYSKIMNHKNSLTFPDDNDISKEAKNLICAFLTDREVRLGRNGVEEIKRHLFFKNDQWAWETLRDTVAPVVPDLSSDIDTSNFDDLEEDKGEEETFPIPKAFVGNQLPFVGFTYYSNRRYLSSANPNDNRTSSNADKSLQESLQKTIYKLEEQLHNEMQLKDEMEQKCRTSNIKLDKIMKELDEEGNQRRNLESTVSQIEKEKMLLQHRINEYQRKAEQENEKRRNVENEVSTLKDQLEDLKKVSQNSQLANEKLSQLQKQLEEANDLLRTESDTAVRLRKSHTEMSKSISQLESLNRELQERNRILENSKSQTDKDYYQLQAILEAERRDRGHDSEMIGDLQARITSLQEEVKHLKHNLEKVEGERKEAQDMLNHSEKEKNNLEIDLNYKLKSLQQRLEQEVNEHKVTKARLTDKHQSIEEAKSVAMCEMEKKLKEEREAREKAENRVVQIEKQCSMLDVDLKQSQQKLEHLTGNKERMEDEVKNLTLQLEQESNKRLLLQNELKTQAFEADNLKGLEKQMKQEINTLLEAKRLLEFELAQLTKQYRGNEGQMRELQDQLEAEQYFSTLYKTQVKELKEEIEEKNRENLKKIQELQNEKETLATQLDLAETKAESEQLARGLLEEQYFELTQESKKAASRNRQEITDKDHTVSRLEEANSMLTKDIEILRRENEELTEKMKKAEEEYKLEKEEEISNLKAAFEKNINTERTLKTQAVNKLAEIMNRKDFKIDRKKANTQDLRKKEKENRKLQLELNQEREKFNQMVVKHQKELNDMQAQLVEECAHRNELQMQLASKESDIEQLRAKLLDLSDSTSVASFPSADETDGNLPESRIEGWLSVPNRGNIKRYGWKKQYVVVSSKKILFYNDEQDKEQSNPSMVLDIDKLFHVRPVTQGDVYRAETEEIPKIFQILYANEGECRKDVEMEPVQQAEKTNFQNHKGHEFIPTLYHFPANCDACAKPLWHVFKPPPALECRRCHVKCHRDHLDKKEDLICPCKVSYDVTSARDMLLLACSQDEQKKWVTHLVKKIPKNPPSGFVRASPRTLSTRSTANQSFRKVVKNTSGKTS
human Vascular Endothelial Growth Factor Receptor 3 (VEGFR3), FLT4 (gene 2324), sequence (P35916 whole entry, looked up): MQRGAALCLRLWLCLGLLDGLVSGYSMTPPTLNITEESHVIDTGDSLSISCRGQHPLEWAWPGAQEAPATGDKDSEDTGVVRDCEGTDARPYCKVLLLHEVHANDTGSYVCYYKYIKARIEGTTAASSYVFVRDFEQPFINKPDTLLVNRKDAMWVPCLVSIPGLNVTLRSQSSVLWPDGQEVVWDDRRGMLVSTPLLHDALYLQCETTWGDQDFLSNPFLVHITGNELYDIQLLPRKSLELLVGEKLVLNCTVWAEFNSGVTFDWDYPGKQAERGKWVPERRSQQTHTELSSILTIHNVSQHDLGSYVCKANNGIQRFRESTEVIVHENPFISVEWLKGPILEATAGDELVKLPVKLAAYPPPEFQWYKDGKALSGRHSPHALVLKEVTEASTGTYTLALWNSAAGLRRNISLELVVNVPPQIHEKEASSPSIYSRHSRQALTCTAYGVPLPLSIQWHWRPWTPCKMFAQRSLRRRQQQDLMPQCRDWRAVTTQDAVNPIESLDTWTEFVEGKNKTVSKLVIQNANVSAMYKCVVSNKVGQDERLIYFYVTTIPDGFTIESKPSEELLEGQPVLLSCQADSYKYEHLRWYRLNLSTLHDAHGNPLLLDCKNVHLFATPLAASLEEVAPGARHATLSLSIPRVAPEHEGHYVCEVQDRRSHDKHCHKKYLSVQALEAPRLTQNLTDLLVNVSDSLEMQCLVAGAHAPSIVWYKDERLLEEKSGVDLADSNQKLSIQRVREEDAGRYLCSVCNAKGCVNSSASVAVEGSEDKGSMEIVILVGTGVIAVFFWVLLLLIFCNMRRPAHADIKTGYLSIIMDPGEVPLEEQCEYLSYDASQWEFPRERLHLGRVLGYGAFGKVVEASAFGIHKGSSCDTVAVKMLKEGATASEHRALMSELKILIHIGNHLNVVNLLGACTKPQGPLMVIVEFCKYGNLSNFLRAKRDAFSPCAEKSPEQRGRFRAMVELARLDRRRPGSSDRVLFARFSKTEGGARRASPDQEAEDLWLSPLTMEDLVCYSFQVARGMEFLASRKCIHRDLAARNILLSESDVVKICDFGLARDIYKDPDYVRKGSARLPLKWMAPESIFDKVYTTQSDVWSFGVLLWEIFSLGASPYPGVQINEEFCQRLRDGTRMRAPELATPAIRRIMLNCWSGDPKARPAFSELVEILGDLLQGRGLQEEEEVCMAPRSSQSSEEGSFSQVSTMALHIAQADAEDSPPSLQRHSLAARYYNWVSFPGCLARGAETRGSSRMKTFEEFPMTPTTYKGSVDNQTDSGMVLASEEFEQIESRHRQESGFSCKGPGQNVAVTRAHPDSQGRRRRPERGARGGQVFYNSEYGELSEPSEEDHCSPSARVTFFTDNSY
human Vascular Endothelial Growth Factor Receptor 1 (VEGFR1), FLT1 (gene 2321), sequence (P17948 whole entry, looked up): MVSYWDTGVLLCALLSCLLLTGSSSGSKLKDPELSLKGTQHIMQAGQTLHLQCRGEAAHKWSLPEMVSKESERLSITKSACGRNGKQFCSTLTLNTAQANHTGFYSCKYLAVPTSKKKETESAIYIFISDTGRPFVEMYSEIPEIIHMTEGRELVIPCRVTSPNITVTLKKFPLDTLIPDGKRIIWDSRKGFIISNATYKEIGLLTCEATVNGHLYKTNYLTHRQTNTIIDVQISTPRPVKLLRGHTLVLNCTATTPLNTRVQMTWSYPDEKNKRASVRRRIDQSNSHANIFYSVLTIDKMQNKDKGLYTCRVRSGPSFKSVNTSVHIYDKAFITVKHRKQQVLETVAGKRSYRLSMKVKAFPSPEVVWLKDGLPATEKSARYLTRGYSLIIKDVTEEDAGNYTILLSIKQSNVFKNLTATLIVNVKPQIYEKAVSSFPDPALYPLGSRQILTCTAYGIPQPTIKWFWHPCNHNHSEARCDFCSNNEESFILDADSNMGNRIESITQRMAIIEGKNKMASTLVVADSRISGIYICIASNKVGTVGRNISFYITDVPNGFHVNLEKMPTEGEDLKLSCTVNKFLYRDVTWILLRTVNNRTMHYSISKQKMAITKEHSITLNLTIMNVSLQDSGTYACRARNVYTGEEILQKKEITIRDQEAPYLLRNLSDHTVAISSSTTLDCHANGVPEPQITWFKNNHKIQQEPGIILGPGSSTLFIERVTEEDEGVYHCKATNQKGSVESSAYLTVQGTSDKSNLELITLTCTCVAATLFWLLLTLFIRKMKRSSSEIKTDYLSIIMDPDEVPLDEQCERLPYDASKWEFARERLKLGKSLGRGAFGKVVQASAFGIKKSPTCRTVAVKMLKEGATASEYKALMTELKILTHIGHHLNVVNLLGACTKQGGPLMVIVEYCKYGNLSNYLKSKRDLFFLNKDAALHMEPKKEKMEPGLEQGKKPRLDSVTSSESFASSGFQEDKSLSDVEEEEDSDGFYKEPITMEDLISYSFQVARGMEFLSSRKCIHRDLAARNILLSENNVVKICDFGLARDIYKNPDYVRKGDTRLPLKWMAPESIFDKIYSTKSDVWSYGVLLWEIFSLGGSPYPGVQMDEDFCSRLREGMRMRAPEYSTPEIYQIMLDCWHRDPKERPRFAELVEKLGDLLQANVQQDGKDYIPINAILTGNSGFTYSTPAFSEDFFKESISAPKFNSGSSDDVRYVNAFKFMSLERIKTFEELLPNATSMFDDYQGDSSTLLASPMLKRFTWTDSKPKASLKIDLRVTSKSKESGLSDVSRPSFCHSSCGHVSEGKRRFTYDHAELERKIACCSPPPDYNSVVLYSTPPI
human SRC Proto-Oncogene, Non-receptor Tyrosine Kinase (SRC), SRC (gene 6714), sequence (P12931 whole entry, looked up): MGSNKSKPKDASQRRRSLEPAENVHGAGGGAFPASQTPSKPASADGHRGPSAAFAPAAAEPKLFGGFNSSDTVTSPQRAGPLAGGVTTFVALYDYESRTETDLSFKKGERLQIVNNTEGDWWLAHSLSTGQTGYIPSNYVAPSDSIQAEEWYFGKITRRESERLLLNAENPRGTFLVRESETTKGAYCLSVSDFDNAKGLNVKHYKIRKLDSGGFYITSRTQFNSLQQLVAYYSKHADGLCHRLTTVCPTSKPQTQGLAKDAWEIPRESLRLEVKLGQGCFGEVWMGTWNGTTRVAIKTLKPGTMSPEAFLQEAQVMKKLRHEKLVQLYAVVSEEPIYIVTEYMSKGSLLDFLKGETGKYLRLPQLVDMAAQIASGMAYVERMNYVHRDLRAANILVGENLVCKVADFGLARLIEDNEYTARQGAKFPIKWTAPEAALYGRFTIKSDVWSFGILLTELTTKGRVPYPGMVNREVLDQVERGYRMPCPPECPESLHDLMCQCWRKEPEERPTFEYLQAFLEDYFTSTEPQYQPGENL

Nc1cccc2c(N)cccc12
outcome [1]: inactive | outcome [2]: inactive | outcome [3]: inactive

CCC(=C(c1ccc(O)cc1)c1ccc(OCCN(C)C)cc1)c1ccccc1
outcome [2]: inactive | AC50 [4]: 0.408 µM (active)

CCN(CC)CCNc1ccc(CNC=O)c2sc3ccc(OC)cc3c(=O)c12
outcome [5]: inactive | outcome [1]: inactive | outcome [2]: inactive | outcome [4]: inactive | outcome [3]: inactive

CC(C)(C)c1cccc(C(C)(C)C)c1O
outcome [5]: inactive | outcome [6]: inactive

CCCCC(CC)COC(=O)CCCCC(=O)OCC(CC)CCCC (stereo not given)
outcome [1]: inactive

NC(=O)N1C(=O)C(C(=O)c2cc(Cl)cs2)c2cc(F)c(Cl)cc21 (stereo not given)
outcome [7]: inactive | outcome [4]: inactive

COCC(C)OCC(C)O (stereo not given)
outcome [5]: inactive | outcome [1]: inactive | outcome [8]: inactive

Cc1oc(-c2ccccc2)nc1CCOc1ccc(C[C@H](Nc2ccccc2C(=O)c2ccccc2)C(=O)O)cc1
AC50 [5]: 18.3 µM (active)

O=C(O)Cc1cc(I)c(Oc2cc(I)c(O)c(I)c2)c(I)c1
outcome [8]: inactive | AC50 [9]: 1.6 µM (active) | outcome [6]: inactive | outcome [3]: inactive

CCCOC(=O)c1ccc(O)cc1
outcome [6]: inactive

c1ccc2c(c1)ccc1ccccc12
outcome [7]: inactive

CCCCCCCC(=O)O
outcome [5]: inactive | AC50 [1]: 6.65 µM (active) | outcome [4]: inactive

CCCCCCCCCCCCc1ccccc1S(=O)(=O)O
AC50 [10]: 16.3 µM (active) | AC50 [5]: 24.4 µM (active) | outcome [8]: inactive | AC50 [3]: 9.14 µM (active)

Cc1cc(CCN2CCN(c3nsc4ccccc34)CC2)cc2c1NC(=O)CC2(C)C
outcome [1]: inactive

CC[C@H](C)[C@@H](C(=O)O)n1sc2ccccc2c1=O
outcome [1]: inactive

CC1=C(/C=C/C(C)=C/C=C/C(C)=C/C(=O)O)C(C)(C)CCC1
outcome [6]: inactive | outcome [4]: inactive

CCCCOCCO
outcome [5]: inactive | outcome [6]: inactive

CCCOc1sc(C(=O)N2CCC(c3cc(CN)ccc3F)CC2)c(C)c1Br
outcome [7]: inactive | AC50 [4]: 4.64 µM (active)
